Experimental data from PubChem BioAssay (NCATS).
Records with an inconclusive call do not appear. Calls of active or inactive are those of the source. Calls come from the whole dose curve; as a rule, active = well fitted cell-killing curve with a large enough effect; inconclusive = small, poorly fitted or top-dose-only effect, or effect the other way; inactive = no such curve, though single readings can be large or run the other way.

Tests used:
[1] = Viability qHTS for spleen associated tyrosine kinase inhibitor (SYKi) naive MV4-11 cells (AID 1963823); note: nearly all actives have a fitted effect of over 40% in size
Summary of the method: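 Compounds were dispensed acoustically onto plates, MV4-11 cells (SYKi-naive) added at 500 per well, and plates incubated 72 hr at 37 C. CellTiter-Glo was added and luminescence measured after 10 min.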

[2] = Viability qHTS for spleen associated tyrosine kinase inhibitor (SYKi) drug resistant MV4-11 cells (AID 1963824); note: nearly all actives have a fitted effect of over 35% in size
Summary of the method: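 SYK-inhibitor-resistant MV4-11 AML cells were seeded at 500 per well onto compound and cultured 72 hours (37 °C, 5% CO2). CellTiter-Glo was then added, and after 10 min at room temperature, luminescence gave viability.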
Potency is the fitted concentration of half-maximal effect.

Compound	Potency [1]	Potency [2]
CC/C=C\CC1C(=O)C=CC1(CCCCC1CCC(=O)O1)OC(C)=O (configuration not stated)	12.8 µM (active)	7.18 µM (active)
CC(C)[C@H]1CC[C@@]2(O)COC(=O)[C@H]2[C@@H]1/C=C(\CO)C(=O)O	inactive	inactive
C[C@@H]1O[C@@H](OC[C@H]2O[C@@H](OCc3ccccc3)[C@H](O)[C@@H](O)[C@@H]2O)[C@H](O)[C@H](O)[C@H]1O	inactive	inactive
Cc1nc(Nc2cnn(C3CCNCC3)c2)nc2c1N(C)C(=O)c1cc3ccccc3cc1N2C	3.66 µM (active)	6.51 µM (active)
O=C1c2ccccc2-c2nc3nnnn3nc21 (tested in a mixture with another compound)	0.092 µM (active)	0.103 µM (active)
CCOc1ccc(Cc2nc(-c3c(C)nc4ccccn34)cs2)cc1	0.0366 µM (active)	0.0184 µM (active)
CC1=CC2/C=C(\C)CCC(O)C/C=C/C(=O)OC23C(=O)NC(CC(C)C)C3C1C (configuration not stated)	8.93 µM (active)	10 µM (active)
COc1nc2ccc(Br)cc2cc1[C@@H](c1ccccc1)[C@@](O)(CCN(C)C)c1cccc2ccccc12	6.51 µM (active)	9.2 µM (active)
CC1=CC2=C(C)C(=O)[C@](C)(O)[C@H](O)C2=CO1	inactive	inactive
C#CCN(Cc1cc2c(=O)n(C)c(CN3CCN(C)CC3)nc2cc1Cl)c1ccc(C(=O)NCc2cccnc2)cc1	inactive	inactive
CC(=O)/C=C/C1(O)C(C)CC(O[C@@H]2O[C@H](CO)[C@@H](O)[C@H](O)[C@H]2O)CC1(C)C (some centres not stated)	inactive	inactive
